Values joined by “and” are separate entries in the source; they are usually repeats but may differ in a detail not shown here. Identical values can stand only once. In all, about 5,300 compounds were measured (“PER2::LUC luminescence relative to vehicle control”: median about 0.96, highest 2% from about 1.3 on). The full list was thinned out, with the highest values kept by preference.
Test system: mPer2Luc MEF
Assay: PER2::LUC luminescence relative to vehicle control (fold of vehicle); higher = higher PER2::LUC reporter signal
Settings: 10 µM
Outline: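 In 384-well plates, ~3000 mPer2Luc reporter mouse embryonic fibroblasts per well were cultured in DMEM with 10% FBS at 37 °C and 5% CO2 for 48 h before compounds from commercial libraries were added at 10 μM. ONE-Glo luciferase readings were taken 24 h and 30 h after treatment. Each value is PER2::LUC luminescence given as fold of vehicle control.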

Row | SMILES | PER2::LUC luminescence (time after treatment 24 h) | PER2::LUC luminescence (time after treatment 30 h)
1 | O=c1oc2cc(O)ccc2c2oc3cc(O)ccc3c12 | 1.06 | 1.13
2 | FC(F)(F)COB(OCC(F)(F)F)OCC(F)(F)F | 0.958 | 1
3 | CCN(CC)CCOc1ccc(C(=C(Cl)c2ccccc2)c2ccccc2)cc1 | 0.934 and 0.704 | 1.73 and 0.773
4 | COc1ccc2cc1Oc1ccc(cc1)C[C@H]1c3cc(c(OC)cc3CCN1C)Oc1c(OC)c(OC)c(OC)c3c1[C@H](C2)N(C)CC3 | 0.81 | 0.85
5 | COc1ccc2[nH]cc(CCNC(=O)C3CC3)c2c1 | 0.901 | 0.938
6 | C/C1=C2N=C(/C=C3N=C(/C(C)=C4\[N-]C(C(CC(N)=O)C4(C)CCC(=O)NCC(C)OP(=O)([O-])OC4C(CO)OC(n5cnc6cc(C)c(C)cc65)C4O)C4(C)N=C1C(CCC(N)=O)C4(C)CC(N)=O)C(CCC(N)=O)C\3(C)C)C(CCC(N)=O)C/2(C)CC(N)=O.[CH3-].[Co+3] (configuration not stated) | 1.07 | 1.03
7 | Cc1cc2nc3c(=O)[nH]c(=O)nc-3n(C[C@H](O)[C@H](O)[C@H](O)COP(=O)(O)O)c2cc1C | 1.22 | 0.887
8 | N[C@H](C(=O)O)c1ccc(O)c(C(=O)O)c1 | 1.02 | 0.987
9 | COc1ccccc1-c1coc2cc(O)ccc2c1=O | 1.14 | 1.04
10 | CN1CCN(C2CCC(n3cc(-c4ccc(Oc5ccccc5)cc4)c4c(N)ncnc43)CC2)CC1 (configuration not stated) | 0.091 | 0.137
11 | O=C(O)/C(=C\c1c(C(=O)O)[nH]c2cc(Cl)cc(Cl)c12)c1ccccc1 | 1.4 | 1.34
12 | O=C(O)c1ccc2c(c1)nc(Nc1cccc(Cl)c1)c1ccncc12 | 0.795 | 1.39
13 | CC(C)c1noc(C2CCN(c3ncnc(Nc4ccc(S(C)(=O)=O)cc4F)c3[N+](=O)[O-])CC2)n1 | 0.972 | 0.789
14 | O=c1c(-c2ccc(O)cc2)coc2cc(O[C@@H]3O[C@H](CO)[C@@H](O)[C@H](O)[C@H]3O)cc(O)c12 | 1.3 | 1.32
15 | CC1=C(/C=C/C(C)=C/C=C/C(C)=C\CO)C(C)(C)CCC1 | 1.08 | 1.03
16 | OCC12COC(c3ccc(F)cc3)N1C(c1ccc(F)cc1)OC2 (configuration not stated) | 1.07 | 1.03
17 | CC(=O)O[C@H]1CC[C@]2(C)C3CC[C@@]4(C)[C@H](C5CC(C6OC6(C)C)OC5O)CC[C@]4(C)C3=CC[C@H]2C1(C)C (some centres not stated) | 1.14 | 1.08
18 | Nc1ccc(-c2ccc3ccccc3n2)cc1 | 1.74 | 1.29
19 | CN(C)c1ccc2c(c1)OC(N)=C(C#N)C2c1cccc(C(F)(F)F)c1 (configuration not stated) | 1.04 | 1
20 | CCCOc1ccc(C(=O)OCCN(CC)CC)cc1N | 1.03 | 0.962
21 | C[C@@H]1O[C@@H](O[C@H]2[C@H](Oc3cc(O)c4c(=O)cc(-c5ccc(O)cc5)oc4c3)O[C@H](CO)[C@@H](O)[C@@H]2O)[C@H](O)[C@H](O)[C@H]1O | 0.841 | 0.85

Row | SMILES | PER2::LUC luminescence (time after treatment 24 h) | PER2::LUC luminescence (time after treatment 30 h)
22 | COc1cc2nccc(Oc3ccc(NC(=O)Nc4ccc(F)cc4F)c(F)c3)c2cc1OC | 0.785 | 0.689
23 | O=C[C@H](O)[C@H]1OC(=O)[C@@H](O)[C@H]1O | 1.14 | 0.922
24 | Cc1noc(-c2ccc(-c3ccc(CC(=O)O)cc3)cc2)c1NC(=O)OC(C)c1ccccc1Cl (configuration not stated) | 1.1 | 1.12
25 | O=C(O)/C=C/c1ccc(O)c(O)c1 | 0.886 | 0.894
26 | NC(=O)c1ncn([C@@H]2O[C@H](CO)[C@@H](O)[C@H]2O)c1N | 1.32 and 0.733 | 1.18 and 0.988
27 | CN(C)[C@@H]1c2onc(OCc3ccccc3)c2C(=O)[C@@]2(O[Si](C)(C)C(C)(C)C)C(=O)C=CC[C@@H]12 | 0.723 | 0.75
28 | O=C(Nc1ccccc1)Nc1ccccc1 | 1.57 | 1.44
29 | OC1c2ccccc2N=C2CCCN21 (configuration not stated) | 0.854 | 0.868
30 | CC(=O)Oc1ccccc1C(=O)Nc1ncc([N+](=O)[O-])s1 | 0.826 | 1.16
31 | C=C1C[C@@]23CC[C@H]4[C@@](C)(CCC[C@@]4(C)C(=O)O)[C@@H]2CC[C@]1(O)C3 | 0.886 | 1.12
32 | Nn1cc(Br)c(=O)[nH]c1=O | 0.972 | 0.954
33 | O=C(NCc1cccc(O)c1)c1cc2cc(F)ccc2[nH]1 | 0.948 | 0.986
34 | CC(=O)Nc1ccc(C(=O)Nc2ccccc2N)cc1 | 0.744 | 0.677
35 | COc1ccc2c(c1)C[C@H](C(=O)Nc1ccc(-c3cn[nH]c3)cc1OCCN(C)C)CO2 | 0.472 | 0.452
36 | O=C1C[C@@H](c2ccccc2)Oc2cc(O)cc(O)c21 | 1.07 | 1.08
37 | CN1CCC[C@@H]1c1cccnc1.Cc1ccc(C(=O)O[C@H](C(=O)O)[C@@H](OC(=O)c2ccc(C)cc2)C(=O)O)cc1 | 0.873 | 0.978
38 | NCCc1c[nH]cn1 | 0.832 and 0.572 | 0.983 and 0.838
39 | COc1ccc2c(c1)OC/C(=C\c1ccc(OC)c(O)c1)C2=O | 0.879 | 0.794
40 | CC12CCC3c4ccc(O)cc4CCC3C1CCC2O (configuration not stated) | 0.721 | 0.751
41 | O=C(/C=C/c1ccc(O)cc1)c1ccc(O)cc1O | 1.24 | 1.41
42 | COc1ccc(-c2oc3ccccc3c(=O)c2OC)cc1 | 0.987 | 1.2

Row | SMILES | PER2::LUC luminescence (time after treatment 24 h) | PER2::LUC luminescence (time after treatment 30 h)
43 | COCCOC(=O)C1=C(C)NC(C)=C(C(=O)OC(C)C)C1c1cccc([N+](=O)[O-])c1 (configuration not stated) | 1.13 | 1.17
44 | N[C@@H](CCS(=O)O)C(=O)O | 0.964 | 0.944
45 | O=C(O)/C=C/C=C/c1ccc2c(c1)OCO2 | 1.07 | 1.03
46 | O=Cc1ccc2cccc(O)c2n1 | 1.1 | 0.962
47 | c1ccc2c(Cc3c[nH]c4ccccc34)c[nH]c2c1 | 0.956 and 0.816 | 1.02 and 0.84
48 | C=CC(=O)c1ccc(CCCCCC)cc1 | 1.02 | 0.845
49 | COc1cc(-c2coc3cc(O[C@@H]4O[C@H](CO)[C@@H](O)[C@H](O)[C@H]4O)c(OC)c(O)c3c2=O)cc(O)c1OC | 0.773 | 1.31
50 | CCCCOC(=O)c1ccc(N)cc1 | 1.06 and 1.09 | 1.28 and 1.2
51 | O=C1N=c2ccccc2=C1c1c(O)[nH]c2ccccc12 | 0.942 | 0.677
52 | COc1cc(-c2oc3cc(O)ccc3c(=O)c2O)ccc1O | 1.13 | 1.2
53 | Cn1nnc(-c2ccc(-c3ccc(N4C[C@@H](CO)OC4=O)cc3F)cn2)n1 | 1.01 | 1.09
54 | COc1ccc(-c2coc3cc(O)ccc3c2=O)cc1 | 1.77 | 1.97
55 | Nc1ncnc2c1ncn2[C@@H]1O[C@H](CO)C[C@@H]1O | 0.952 | 0.956
56 | CC1(C)C=Cc2cc3ccc(=O)oc3cc2O1 | 1.26 | 1.48
57 | O=C(NCc1cccs1)c1cc2nc(-c3ccco3)cc(C(F)(F)Cl)n2n1 | 1.03 | 1.11
58 | O=C(c1ccc2c(c1)OCO2)N1CCCCC1 | 1 | 0.843
59 | Cc1ccc(O)c(N=Nc2ccccc2)n1 | 1.05 | 0.998
60 | COc1ccc(-c2ccc3cc(C(=O)O)ccc3c2)cc1C12CC3CC(CC(C3)C1)C2 | 1.49 | 1.86
61 | OC[C@H]1O[C@@H](O[C@@H]2OC=C[C@H]3[C@H](O)[C@@H]4O[C@]4(CO)[C@@H]23)[C@H](O)[C@@H](O)[C@@H]1O | 1.04 | 1
62 | O=C(c1ccc(OCCCc2c[nH]cn2)cc1)C1CC1 | 1.09 and 1.51 | 1.33 and 1.29
63 | O=C(O)CCC(=O)Nc1ccc(S(=O)(=O)Nc2nccs2)cc1 | 0.666 | 0.939

Row | SMILES | PER2::LUC luminescence (time after treatment 24 h) | PER2::LUC luminescence (time after treatment 30 h)
64 | Cn1ccc2cc(NC(=O)Nc3cccnc3)ccc21 | 1.15 | 0.855
65 | CCc1c(C(=O)NNC(=O)[C@@H](O)c2cc(F)cc(F)c2)ccc(O)c1C | 1.02 | 1.09
66 | Cc1cccc(C#Cc2ccccc2)n1 | 1.56 and 1.59 and 1.5 | 1.16 and 1.75 and 1.47
67 | CCC(=O)O[C@]1(C(=O)CCl)[C@@H](C)C[C@H]2[C@@H]3CCC4=CC(=O)C=C[C@]4(C)[C@@]3(F)[C@@H](O)C[C@@]21C | 0.711 | 1.08
68 | NS(=O)(=O)c1ccc(C(=O)O)cc1 | 0.746 | 1.06
69 | Nc1ncnc2c1c(-c1ccc(Oc3ccccc3)cc1)nn2[C@@H]1CCCNC1 | 0.544 | 0.62
70 | C[N+](C)(C)C[C@H](O)CC(=O)O | 0.959 | 0.919
71 | O=S(=O)(O)c1cc(N=C=S)ccc1/C=C/c1ccc(N=C=S)cc1S(=O)(=O)O | 0.832 | 0.684
72 | CCCCCCCCCCCCCCCC(=O)OC/C=C(C)/C=C/C=C(C)/C=C/C1=C(C)CCCC1(C)C | 0.929 and 0.69 | 0.976 and 0.869
73 | CC(C(=O)O)c1ccc(CC2CCCC2=O)cc1 (configuration not stated) | 0.779 and 1.02 | 1.36 and 1.08
74 | O=c1c2ccccc2nc2n1CCc1c-2[nH]c2ccccc12 | 1.36 | 1.51
75 | COc1ccnc(C[S+]([O-])c2nc3cc(-n4cccc4)ccc3[nH]2)c1C (configuration not stated) | 1.07 | 1.05
76 | Nc1nc2ccc(OC(F)(F)F)cc2s1 | 1.26 and 0.999 | 1.5 and 1.06
77 | CC(=O)OC1CCC2(C)C(=CCC3C2CCC2(C)C(C(C)CCCC(C)C)CCC32)C1 (configuration not stated) | 1.04 | 0.938
78 | O=C(O[C@H]1[C@H](Oc2ccccc2COC(=O)C2(O)C=CCCC2=O)O[C@H](CO)[C@@H](O)[C@@H]1O)c1ccccc1 (some centres not stated) | 0.824 | 0.676
79 | NC(=O)c1cccc(NC(=O)/C=C/c2c[nH]c3ccccc23)c1 | 1.08 | 1.06
80 | CCCC1(C)C(C#N)(C#N)C1(C#N)C#N | 1.15 | 1.04
81 | N[C@@H](C(=O)N[C@@H]1C(=O)N2C(C(=O)O)=C(CSc3cn[nH]n3)CS[C@H]12)c1ccc(O)cc1 | 1 | 0.912

— the supplement of paper PMC9334596
